Results reported in PubChem BioAssay AID686933 (National Center for Advancing Translational Sciences (NCATS), 2013).
Inconclusive results are not listed. Entries that show only a call come without a potency. Calls of active or inactive are those of the source. Calls come from the whole dose curve; as a rule, active = well fitted inhibition curve with a large enough effect; inconclusive = small, poorly fitted or top-dose-only effect; inactive = flat fitted curve, though single readings scatter.

Biological target: Luciferin 4-monooxygenase (Photinus pyralis) (UniProt P08659)
Test: qHTS screen for small molecules that inhibit ELG1-dependent DNA repair: SAR in Biochemical Luciferin Assay
Settings: purified firefly luciferase, luciferin luminescence counter-screen; series mostly up to 57.5 µM
Description: Cancer cells divide rapidly compared to normal cells in the body. During cell division, cancer cells need to duplicate their genome by DNA replication. The failure of genome duplication leads to cancer cells' death. Therefore, inhibitors of DNA replication could specifically kill cancer cells. Based on this concept, many chemotherapeutic agents were developed and have been used to treat cancer patients. However, there are a limited number of agents available in the clinical setting, and some of those that do exist have low efficacy and severe side effects. Therefore, if we can find the compounds that effectively block DNA replication either by directly damaging DNA or by inhibiting other cellular mechanisms, the options for cancer treatment will be broadened. With this in mind, we developed a quantitative high-throughput ELG1-luciferase reporter gene assay. Small molecules that specifically block ELG1 function in response to DNA damage can be identified by monitoring the suppression of luciferase activity. Since ELG1 defines a pathway for repairing DNA damage, agents blocking ELG1 function can be used to sensitize cancer cells to chemotherapeutic agents whose mechanism of action involves the induction of DNA damage. This counter assay is a luciferase assay, that following treatment with putative ELG1 antagonists, aims to eliminate luciferase enhancers/inhibitors. NIH Molecular Libraries Probe Production Network [MLPCN] NIH Chemical Genomics Center [NCGC] MLPCN Grant: R03 MH092164 Assay Provider: Kyungjae Myung, NHGRI, NIH
3 uL of substrate reagent will be pipetted into each well in 1536-well white, solid-bottom plates using a FRD dispenser, followed by addition of 23 nL of DMSO or compounds by pintool. After compound addition, 1 µL of luciferase will be added into the wells. The plates will be read in a ViewLux CCD-based plate reader.

Structure (SMILES)	Potency
COc1ccc(C2=Nn3c(nnc3-c3ccccc3OC)SC2)cc1OC	inactive
Cc1csc(CNc2ncnc3ccc(-c4ccoc4)cc23)c1	inactive
CN(Cc1ccco1)c1ncnc2ccc(-c3cccc(Cl)c3)cc12	inactive
O=C(Nc1ccccn1)c1sc2ccccc2c1Cl	0.164 µM (active)
O=C(COc1ccccc1F)Nc1ccc(-c2nc3ccccc3s2)cc1	inactive
OCC1OC(n2cnc3c(=S)nc[nH]c32)C(O)C1O (stereo not given)	inactive
CN(C)c1cccc(-c2ccnc(N3CCC(C(N)=O)CC3)n2)c1	16.4 µM (active)
c1cncc(CNc2ncnc3ccc(-c4ccoc4)cc23)c1	inactive
COc1ccc(OC)c(-c2nnc3n2N=C(c2ccc(OC)c(OC)c2)CS3)c1	inactive
N#Cc1ccc(-c2ccc(-c3nc4ccccc4c(=O)[nH]3)o2)cc1	inactive
CS[C@@H]1SC[C@H]2C(=O)N(C)C(C(C)C)C(=O)OC[C@@H](NC(=O)c3cnc4ccccc4n3)C(=O)N[C@@H](C)C(=O)N(C)[C@H]1C(=O)N(C)C(C(C)C)C(=O)OC[C@@H](NC(=O)c1cnc3ccccc3n1)C(=O)N[C@@H](C)C(=O)N2C (stereo not given in full)	inactive
Cc1nc(Nc2nc3ccccc3o2)nc2c1CCCC2	0.651 µM (active)
CC(/C=C/C(=O)NO)=C\[C@@H](C)C(=O)c1ccc(N(C)C)cc1	inactive
O=c1[nH]c(-c2ccc(-c3cccc(Cl)c3)o2)nc2ccccc12	0.461 µM (active)
COc1cc2c(cc1OC)C1C(=O)c3c(O)cc4c(c3OC1CO2)C=CC(C)(C)O4 (stereo not given)	inactive
